# Screening results as filed in PubChem BioAssay.
# A selection: hits, their analogues and other compounds. The true share with any hit is near 2.5%.
# POLI inh – DNA polymerase iota (human) inhibition; Q9UNA4; 1% of 390,000 active; Potency, µM (top dose mostly 115 µM), inactives show at the top dose activity, negative = inhibition, actives largely listed as inhibitors; Pol iota fluorescent replication assay, 10 min
#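 Fluorescent replication assay read twice, at 0 min and 10 min after adding 50 nM (final) substrate. Enzyme (10 nM) and compounds were first incubated 15 min at room temperature; enzyme-free buffer wells were negative controls.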
# POLK inh – inhibitors of human DNA polymerase kappa. Q9UBT6. purified Pol kappa, fluorescent DNA synthesis assay, 10 min. Potency, µM (titrated, usually from 107 µM), for inactives: at the highest dose activity, negative = inhibition, most hits filed as inhibitors. AID 588579. 0.53% of 400,000 active; further: on the % scale 0 is the no-effect control and ±100 the full control effect
# Target sequence (Q9UBT6 whole entry, looked up): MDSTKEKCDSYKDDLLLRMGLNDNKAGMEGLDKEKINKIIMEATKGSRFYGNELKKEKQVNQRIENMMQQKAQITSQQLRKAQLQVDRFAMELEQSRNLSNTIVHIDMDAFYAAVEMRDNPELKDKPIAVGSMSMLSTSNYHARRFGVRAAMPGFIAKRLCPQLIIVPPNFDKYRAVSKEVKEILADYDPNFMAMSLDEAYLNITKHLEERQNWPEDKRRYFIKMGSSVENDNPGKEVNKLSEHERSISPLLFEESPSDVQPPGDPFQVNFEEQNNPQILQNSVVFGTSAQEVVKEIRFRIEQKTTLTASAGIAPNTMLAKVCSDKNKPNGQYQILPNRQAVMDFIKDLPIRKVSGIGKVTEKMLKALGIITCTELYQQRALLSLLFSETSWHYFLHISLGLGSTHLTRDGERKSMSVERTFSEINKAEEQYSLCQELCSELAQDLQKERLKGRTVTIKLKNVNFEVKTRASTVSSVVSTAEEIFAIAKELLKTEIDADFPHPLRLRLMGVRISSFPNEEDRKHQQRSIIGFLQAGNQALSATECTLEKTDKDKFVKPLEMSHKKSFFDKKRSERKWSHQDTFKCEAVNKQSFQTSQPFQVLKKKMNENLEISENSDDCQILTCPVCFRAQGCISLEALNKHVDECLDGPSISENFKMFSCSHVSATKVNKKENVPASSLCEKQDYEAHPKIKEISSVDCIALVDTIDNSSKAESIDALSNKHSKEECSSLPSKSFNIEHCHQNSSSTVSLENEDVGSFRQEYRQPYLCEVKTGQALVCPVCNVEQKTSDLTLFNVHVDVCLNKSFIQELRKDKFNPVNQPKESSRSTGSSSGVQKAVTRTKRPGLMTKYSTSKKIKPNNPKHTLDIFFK
#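 10 nM Pol kappa was preincubated with compounds for 15 min at room temperature. Reaction started with 50 nM (final) substrate. Fluorescence read kinetically at 0 and 10 min.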
# POLB inh – inhibitors of human DNA polymerase beta; P06746; Potency, µM (highest dose often 114 µM), for the others: at the top dose activity change, negative = inhibition, hits mostly inhibitors; Pol beta primer extension/strand displacement, fluorescence kinetic; 1.3% of 340,000 active; further: on the % scale 0 is the no-effect control and ±100 the full control effect
#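 Curves were derived by four-parameter Hill fits of normalized qHTS data. The kinetic fluorescent primer-extension read was taken at 0 and 10 min after 50 nM substrate, following a 15 min room-temperature preincubation of 10 nM enzyme with compounds.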
# WRN helicase inh-1 – blocks human WRN helicase; Q14191; WRN helicase unwinding, fluorescent forked duplex, kinetic; Potency, µM (highest dose often 114 µM), for inactives: top-dose activity change, negative = inhibition, usual class: inhibitors; 0.46% of 360,000 active; further: on the % scale 0 is the no-effect control and ±100 the full control effect; nearly all actives have a fitted effect of over 55% in size
#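 Screening of the MLSMR collection measured strand separation of a quenched forked DNA duplex (100 nM) by 20 nM WRN with 2 mM ATP, all final. Compounds were preincubated with enzyme 15 min at room temperature.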
# L3MBTL1 inh – L3MBTL1 (human) inhibition; Potency, µM (doses to about 57.1 µM), inactives show at the top dose activity, negative = inhibition, actives largely listed as inhibitors; Q9Y468; AID 485360; 0.66% of 230,000 active; AlphaScreen L3MBTL1–H3K9me1 peptide binding; further: on the % scale 0 is the no-effect control and ±100 the full control effect; nearly all actives have a fitted effect of over 60% in size
#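 First, the protein-peptide complex forms for 30 min at room temperature (L3MBTL1 50 nM, biotinylated H3K9me1 peptide 75 nM). Next, compounds are pin-transferred and incubated 30 min. Finally, AlphaScreen beads are added and read after 30 min.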
# POLH inh – blocks human DNA polymerase eta activity. Q9Y253. recombinant Pol eta, fluorescent DNA replication assay. Potency, µM (highest dose often 114 µM), inactives show top-dose activity change, negative = inhibition, most hits filed as inhibitors. 1.2% of 390,000 active; further: on the % scale 0 is the no-effect control and ±100 the full control effect
#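 Pol eta at 10 nM preincubated with compounds 15 min at room temperature; reaction started with fluorescent substrate (50 nM final) and read kinetically at 0 and 10 min.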
# WRN helicase inh-2 – confirmation of human WRN helicase inhibitors; shares compounds with WRN helicase inh-1; WRN helicase DNA unwinding, fluorescence kinetic; Potency, µM (series often up to 57.1 µM), without a hit: at the highest dose activity, negative = inhibition, most hits filed as inhibitors; 63% of 610 active; AID 720497; further: nearly all actives have a fitted effect of over 65% in size
# TO DNA binding – binds DNA, flagged in WRN inhibitor counterscreen; shares compounds with WRN helicase inh-1; Potency, µM (doses to about 57.1 µM), for inactives: at the top dose activity change, negative = inhibition, hits mostly inhibitors; thiazole orange DNA binding displacement, fluorescence; 10% of 610 active;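 further: drop in dye fluorescence marks compound binding to DNA; on the % scale 0 is the no-effect control and ±100 the full control effect; nearly all actives have a fitted effect of over 60% in size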
# BLM counter – counter-screen for WRN helicase inhibitors: human BLM helicase inhibition. AID 720503. 60% of 610 active. Recombinant BLM helicase DNA unwinding, red fluorescence. shares compounds with WRN helicase inh-1. Potency, µM (series often up to 57.1 µM), inactives show top-dose activity change, negative = inhibition, most hits filed as inhibitors; further: nearly all actives have a fitted effect of over 60% in size
# * = called active by the depositor; ? = inconclusive; . = no result given; [ ] = dose if it differs, or a comment. The call rests on the fitted dose curve; in most records, active means well fitted curve in the direction sought with a large enough effect; inconclusive means small, poorly fitted or top-dose-only effect, or another doubt; inactive means no such curve, though single readings can be large; an effect the other way counts as inactive or inconclusive. Potency means the concentration at half of the fitted maximal effect.
SMILES,POLI inh,POLK inh,POLB inh,WRN helicase inh-1,L3MBTL1 inh,POLH inh,WRN helicase inh-2,TO DNA binding,BLM counter
CNc1ccnc(-c2ccccc2OC)n1,.,2%[60.1 µM],.,.,.,.,.,.,.
C=CCn1c(SCC(=O)c2ccc(O)c(O)c2)nnc1-c1ccc(C)cc1,?,?,.,?,-12%,?,19µM*,-5%,?
CSc1nc(SCCO)c2sc3nc(-c4ccco4)c4c(c3c2n1)CC(C)(C)OC4,22µM*,-32%,1.6µM*,50µM*,-93%,79µM*,7.6µM*,15µM*,2.2µM*
CC(=O)n1c2c(c3ccccc31)OC(N)=C(C#N)C2c1cccc(Cl)c1Cl (stereo not given),?,-12%,?,-2%,3%,-8%,.,.,.
O=[N+]([O-])c1cc2c(c3cccnc13)COCO2,40µM*,-21%,.,?,.,10µM*,?,-29%,15µM*
COc1cc(/C=C2/C(=O)NN(c3cccc(C)c3)C2=O)ccc1OC(=O)c1ccco1,?,-11%,-24%,45µM*,-11%,28µM*,?,-14%,?
CC1=NN(c2ccccc2)C(=O)C1N=Nc1cccc(O)c1 (stereo not given),-29%,3%,22%,-9%,-28%,-15%,.,.,.
Cc1cc(Cl)c(OCCOCCN2CCCCC2)c(Br)c1,144%,-6%,5%,?,-7%,2%,-2%,-2%,-15%
COc1ccc(OC)c(/C=N/Nc2nc(C)cc(=O)[nH]2)c1,100%,-23%,?,89µM*,.,?,-13%,-4%,-20%
O=C(CC1SC(=O)N(c2ccccc2)C1=O)Nc1ccc(Br)cc1 (stereo not given),84%,-6%,-2%,?,-9%,-18%,.,.,.
Cc1cc(NS(=O)(=O)c2ccc(NC(=O)/C=C/c3ccc(Br)cc3)cc2)no1,14%,-2%,12%,?,.,6%,-27%,-14%,?
COc1ccc(NC(=O)c2cc3c(-c4ccc(OC)c(OC)c4)nn(C)c3s2)cc1OC,?,?,28µM*,12µM*,.,?,14µM*,-9%,14µM*
CC1(C)Cc2c(C#N)c(N3CCN(C(=O)c4ccccc4Cl)CC3)nc(-c3ccco3)c2CS1,?,79µM*,20µM*,35µM*,?,10µM*,-13%,2%,?
CCN(CC)C(=O)Cn1cc(/C=C(\C#N)C(=O)N2CCN(c3ccccc3)CC2)c2ccccc21,18%,-14%,22%,-2%,-9%,-17%,.,.,.
COc1ccc(Nc2nc(N)c3cc(OC)c(OC)cc3n2)cc1,-12%,-9%,?,.,.,?,22µM*,?,22µM*
O=C(/C=C/c1ccccc1)Nc1cccc(C(=O)O)c1,-5%,-8%,7%,-5%,1%,0%,.,.,.
COc1ccc(S(=O)(=O)N(C)C)cc1NC(=O)COc1ccc2c(c1)CCC2,.,.,.,-5%,.,-17%,.,.,.
COc1ccc2cc3cc(C(=O)NCc4cccs4)oc3nc2c1,?,-23%,22µM*,40µM*,.,?,24µM*,2%,15µM*
COc1ccc(C(=O)N2CCSCC2)cc1OC1CCN(C(C)=O)CC1,-4%,-11%,-1%,?,.,-7%,.,.,.
O=c1cc(-c2ccc(O)cc2)oc2cc(OC3OC(CO)C(O)C(O)C3O)c(C3OC(CO)C(O)C(O)C3O)c(O)c12 (stereo not given),.,10%[60.1 µM],.,.,.,.,.,.,.
COC(=O)C(CC(=O)c1ccc(Br)cc1)n1ccnc1 (stereo not given),1%,-1%,-1%,.,-14%,.,-15%,-11%,?
Cc1ccc(S(=O)(=O)c2ccc([N+](=O)[O-])cn2)cc1,?,1%,14%,?,.,-2%,-12%,-11%,-2%
CC1(C)CC(=O)C(C(C2=C(O)CC(C)(C)CC2=O)c2ccc(O)c([N+](=O)[O-])c2)=C(O)C1,?,-8%,-1%,?,-6%,?,22µM*,?,-24%
COc1ccc(/C=C2/C(=O)ON=C2C)cc1Cl,17%,2%,7%,?,.,4%,-8%,-7%,3%
COc1cc(-c2noc(-c3ccc(NCc4ccco4)c([N+](=O)[O-])c3)n2)cc(OC)c1OC,-9%,-12%,-10%,.,.,-13%,.,.,.
Nc1ccc2nc(-c3cccc(-c4nc5ccc(N)cc5[nH]4)c3)[nH]c2c1,?,35µM*,?,40µM*,.,?,?,17µM*,?
